From PubChem BioAssay AID1259240 (Keith Lab, Institute of Cancer Science, University of …, 2017)
Values without a mark were called inactive. Activity calls are given as the source filed them. Cut-off read from the data, not from the text of the source: active = fold change mostly below about -2 (no sharp cut-off); inactive = mostly above about -1.8.

Experiment: TERT promoter activity modulators, primary screen, cell-based, luciferase reporter, human (AID 1259240)
Conditions: A2780 TERT promoter luciferase reporter, 16 h; at 20 µM, fold versus average of vehicle-only wells
With `COc1ccc(Nc2c(-c3ccc(N4CCOCC4)cc3)nc3ncccn23)cc1OC` the fold change was -1.26.
With `Cc1[nH]nc2c1C(c1cccs1)NC2=O` (stereo not given) the fold change was -1.17.
Work on `O=C(NC1CCCC1)c1ccc(CNc2c(NC3CCCC3)c(=O)c2=O)cc1` yielded a fold change of 1.06.
For `CCn1c(SCC(=O)N2CCCc3ccccc32)nnc1-c1c[nH]c2ccccc12`, the outcome was “inactive”.
For `O=C(Cn1c(=O)c2ccccc2n(CC(=O)Nc2ccc(F)cc2F)c1=O)NCc1ccco1`, the fold change was -2.2 (active).
With `Cn1c(=O)c2c(SCC(=O)N3CCOCC3)nc(-c3ccco3)nc2n(C)c1=O` the fold change was 1.36.
In the case of `CCOc1nc(-c2ccncc2)nc2ccccc12`, the fold change was -4.22 (active).
In the case of `CC(C)Oc1cc(O)c2c(=O)c(-c3ccc(O)cc3)coc2c1`, the fold change was -6.88 (active).
With `COC(=O)c1c(NC(=O)Cn2nc(C)c([N+](=O)[O-])c2C)sc2c1CCCC2` the fold change was -1.68.
`O=C(O)CN1C(=O)/C(=C\c2ccc(-c3ccccc3)o2)SC1=S` showed a fold change of -1.88.
Molecule `NC(=O)c1sc2nc(C3CC3)cc(-c3ccc(Br)cc3)c2c1N` has a fold change of -1.28.
`CN1CCN(CCCNC(=O)Cn2ncc3c4ccccc4n(C)c3c2=O)CC1` showed a fold change of -1.07.
In the case of `COc1ccccc1CNc1nc2ccccc2n2nnnc12`, the fold change was -3.71 (active).
Molecule `O=C(Nc1cccc(F)c1)C1CCCN(S(=O)(=O)c2cnc[nH]2)C1` (stereo not given) has a fold change of 1.26.
With `CCS(=O)(=O)Nc1cccc(C2=NN(S(C)(=O)=O)C(c3cccs3)C2)c1` (stereo not given) the fold change was -1.32.
For `COCCn1c(C)cc(C(=O)CSc2nnc3c(C)cc4ccccc4n23)c1C`, the fold change was 1.96.
Work on `CCCCNC(=O)CCN1C(=O)c2ccccc2S1(=O)=O` yielded a fold change of -1.02.
For `CCOC(=O)Cn1c(=O)oc2cc(S(=O)(=O)NCc3ccccn3)ccc21`, the fold change was 1.36.
For `COc1ccccc1Nc1nc(N)nc(CN2CCN(C)CC2)n1`, the fold change was -3.68 (active).
With `COc1cc2nc(CN3C(=O)c4ccccc4C3=O)oc(=O)c2cc1OC` the fold change was -2.87 (active).
In the case of `Cc1ccc(-n2c(-c3ccco3)nc3c(cnn3-c3ccccc3C)c2=O)cc1F`, the fold change was -1.09.
With `Cc1ccc2[nH]cc(S(=O)(=O)c3ccc(F)cc3)c(=O)c2c1` the fold change was -1.06.
`Cc1cc(C)cc(N(CC(=O)O)S(=O)(=O)c2ccc3[nH]c(=O)c(=O)[nH]c3c2)c1` gave a fold change of 1.37.
`COc1ccc(-n2c(C)c(C(C)=O)c3cc(OCC(N)=O)ccc32)cc1` showed a fold change of -1.38.
For `O=c1oc2cc(O)ccc2cc1S(=O)(=O)c1ccc(Cl)cc1`, the fold change was -2.04 (active).
In the case of `O=C(Nc1cnn(Cc2ccc(F)cc2)c1)c1cc(C2CC2)on1`, the fold change was -1.17.
For `O=C1Nc2ccccc2N(O)N1c1cc(-c2cccc(Cl)c2)no1`, the fold change was 1.45.
With `CC1CCN(C(=O)Cn2cc(/C=C3/C(=O)Nc4ccccc43)c3ccccc32)CC1` the fold change was 1.13.
`Cc1cccc(CCn2c(=O)c3ccccc3n(Cc3cc(=O)n4ccccc4n3)c2=O)c1` showed a fold change of -1.38.
`Cc1ccc(C)c(Nc2nc3ccccc3n3nnnc23)c1` showed a fold change of 1.43.
Work on `O=C1C2ON(c3ccccc3)C(c3ccncc3)C2C(=O)N1c1ccc(N2CCOCC2)cc1` (stereo not given) yielded a fold change of -1.7.
Molecule `CC1CN(C2=NC(=O)/C(=C/c3ccccc3Br)S2)CC(C)O1` (stereo not given) has a fold change of -1.41.
With `CC(CCc1ccco1)NC(=O)Cn1ncc2c1-c1ccccc1OC2` (stereo not given) the fold change was 1.12.
`Cn1c(=O)c2c(SCC(=O)N3CCCc4ccccc43)nc(-c3ccco3)nc2n(C)c1=O` gave a fold change of 1.45.
`COc1ccccc1N1CCN(S(=O)(=O)c2cccc3cccnc23)CC1` showed a fold change of -1.29.
Molecule `CCOC(=O)N1CCC(Nc2c(N3CCN(c4ccccc4F)CC3)c(=O)c2=O)CC1` has a fold change of -1.13.
Molecule `CCOC(=O)N1CCN(c2nc3ccccc3n3cnnc23)CC1` has a fold change of 1.59.
`O=C(NCc1ccncc1)c1cc(-c2ccc3c(c2)OCO3)nc2ccccc12` gave a fold change of -1.04.
Molecule `CC1CC(C)CN(C(=O)C2CCC(CNS(=O)(=O)c3cccc4nsnc34)CC2)C1` (stereo not given) has a fold change of -1.1.
Work on `CCN(Cc1ccccc1)C(=O)C1CCCN1S(=O)(=O)c1cccc2nsnc12` (stereo not given) yielded a fold change of 1.58.
